Test results reported in PubChem BioAssay.

Experiments:
[1] = test system: Human papillomavirus type 1a protein E7 (residues 44-93); experiment: HPV1a E7 fragment binders on microarrays, primary screen, biochemical, small-molecule microarray, residues 44-93, 635 nm fluorescence (AID 1108); conditions: small-molecule microarray binding, fluorescence 635 nm; higher = more signal;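 note: E7 fragment applied at 1 µg/mL in TBST for 1 h at 4 C; score combines spot fluorescence with its signal to noise ratio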
[2] = modulators of HCV replicon luciferase signal, primary screen, HCV replication inhibitor project, Huh7 cells, luciferase reporter (AID 1109); conditions: 48 h, higher = more signal;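 note: huh7 hepatoma cells harbouring a luciferase neomycin HCV replicon reporter; luciferase luminescence as measure of HCV replicon replication; test concentration not given here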
[3] = target: Left-right determination factor 2 (Homo sapiens) (UniProt O00292); experiment: LEFTY2 binders on small-molecule microarrays, primary screen, biochemical, small-molecule microarray, 635 nm fluorescence scan (AID 1110); conditions: LEFTY2 binding, higher = more signal
Chain of Left-right determination factor 2 (Homo sapiens) (O00292 whole entry, looked up): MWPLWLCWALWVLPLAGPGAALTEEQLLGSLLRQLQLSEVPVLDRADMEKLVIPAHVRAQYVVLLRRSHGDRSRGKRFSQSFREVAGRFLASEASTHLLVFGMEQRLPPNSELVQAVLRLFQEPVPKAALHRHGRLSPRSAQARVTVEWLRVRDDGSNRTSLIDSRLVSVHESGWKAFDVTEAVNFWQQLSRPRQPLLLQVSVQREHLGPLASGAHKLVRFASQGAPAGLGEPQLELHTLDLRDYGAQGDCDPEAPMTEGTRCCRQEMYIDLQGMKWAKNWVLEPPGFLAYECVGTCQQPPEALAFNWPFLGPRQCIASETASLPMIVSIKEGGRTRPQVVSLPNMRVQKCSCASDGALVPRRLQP

[4] = target: Calmodulin-1 (Homo sapiens) (UniProt P0DP23); experiment: CALM1 binders on microarrays, EGTA buffer, profiling panel, biochemical, small-molecule microarray, Cy5-labelled CALM1 (AID 1111); conditions: Cy5-CALM1 binding fluorescence, higher = more signal;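 note: labelled calmodulin applied in Tris saline Tween buffer holding calcium plus EGTA and DTT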
[5] = target: Calmodulin-1 (Homo sapiens) (UniProt P0DP23); experiment: calcium-bound CALM1 binders on microarrays, profiling panel, artefact control for SMM control-protein annotation, biochemical, small-molecule microarray, Cy5-labelled CALM1, plus calcium (AID 1112); conditions: Cy5-CALM1 binding fluorescence, higher = more signal;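 note: score merges spot fluorescence with signal to noise from triplicate slides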
[6] = small-molecule microarray binders of probe aWnt5a, primary screen, biochemical, biotinylated probe, 635/667 nm fluorescence (AID 1113); conditions: higher = more signal;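 note: score merges 667 nm fluorescence intensity with signal-to-noise per printed feature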
[7] = small-molecule microarray binders of probe aShh, primary screen, biochemical, biotinylated probe, 635/667 nm fluorescence (AID 1114); conditions: higher = more signal;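 note: probe is biotin-labelled aShh protein from a stem cell growth factor screen; measures binding of labelled protein to compounds printed on the slide; score merges feature fluorescence at 667 nm with signal-to-noise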
[8] = small-molecule microarray binders of probe aNog, primary screen, biochemical, biotinylated probe, 635/667 nm fluorescence (AID 1115); conditions: higher = more signal;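 note: probe is biotinylated aNog protein used at 0.15 µg/mL for 1 h at 4 C; z-score combines 667 nm fluorescence of each spot with its signal to noise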
[9] = target: Torsin-1A-interacting protein 1 (Homo sapiens) (UniProt Q5JTV8); experiment: LAP1 binders from COS7 cell lysate, primary screen, small-molecule microarray, 635/667 nm fluorescence (AID 1116); conditions: COS7-hLAP1 lysate binding, 635 nm fluorescence, higher = more signal
Chain of Torsin-1A-interacting protein 1 (Homo sapiens) (Q5JTV8 whole entry, looked up): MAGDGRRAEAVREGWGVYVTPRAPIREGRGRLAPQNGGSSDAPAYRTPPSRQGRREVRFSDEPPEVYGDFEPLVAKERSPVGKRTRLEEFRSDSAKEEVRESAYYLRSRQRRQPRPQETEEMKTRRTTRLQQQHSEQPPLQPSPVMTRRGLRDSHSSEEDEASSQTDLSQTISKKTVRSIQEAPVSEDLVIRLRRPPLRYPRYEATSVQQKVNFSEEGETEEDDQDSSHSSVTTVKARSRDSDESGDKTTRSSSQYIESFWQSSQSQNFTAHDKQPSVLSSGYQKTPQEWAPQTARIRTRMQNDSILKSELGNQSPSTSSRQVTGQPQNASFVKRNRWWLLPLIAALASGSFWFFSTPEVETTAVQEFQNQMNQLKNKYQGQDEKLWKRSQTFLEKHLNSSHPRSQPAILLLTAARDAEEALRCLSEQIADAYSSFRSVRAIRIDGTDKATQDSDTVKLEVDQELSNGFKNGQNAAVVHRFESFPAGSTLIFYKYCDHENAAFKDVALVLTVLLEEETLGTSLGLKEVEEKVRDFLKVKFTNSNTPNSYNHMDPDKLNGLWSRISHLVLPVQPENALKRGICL

[10] = target: Alpha-bungarotoxin (Bungarus multicinctus) (UniProt P60615); experiment: alpha-bungarotoxin binders on microarray, profiling panel, artefact control for SMM control protein annotation, biochemical, small-molecule microarray, Alexa647 label, 635/667 nm fluorescence (AID 1117); conditions: alpha-BTX-A647 binding fluorescence, higher = more signal
Chain of Alpha-bungarotoxin (Bungarus multicinctus) (P60615 whole entry, looked up): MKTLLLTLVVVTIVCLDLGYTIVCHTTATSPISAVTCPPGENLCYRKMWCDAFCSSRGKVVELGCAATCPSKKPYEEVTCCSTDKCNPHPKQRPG

COc1ccc(CCNC(=O)[C@@H]2c3ccccc3C(=O)N(Cc3ccccc3Cl)[C@H]2c2ccc(CO)cc2)cc1
composite z-score [1]: 1.07 | z-score [2]: -1.37 | composite z-score [3]: 0.147 | composite z-score [4]: -0.0739 | composite z-score [5]: -0.0544 | composite z-score [6]: -0.152 | composite z-score [7]: 0.0611 | composite z-score [8]: 0.395 | composite z-score [9]: 0.412 | composite z-score [10]: -0.473

NC(=O)N1C(=O)C2C(C1=O)C1C=C(c3ccc(CO)cc3)C2C(c2cccs2)N1Cc1cccc(OC(F)(F)F)c1 (stereo not given)
composite z-score [1]: 0.142 | z-score [2]: -0.657 | composite z-score [3]: -0.647 | composite z-score [4]: 1.51 | composite z-score [5]: 1.16 | composite z-score [6]: 0.0573 | composite z-score [7]: 0.275 | composite z-score [8]: 0.596 | composite z-score [9]: 1.13 | composite z-score [10]: 0.611

Cc1ccc(S[C@]2(C(=O)NCCCN(C)C)CC(=O)N(Cc3cc(C(F)(F)F)cc(C(F)(F)F)c3)[C@@H]2c2ccc(CO)cc2)cc1
composite z-score [1]: -0.224 | z-score [2]: 0.478 | composite z-score [3]: -0.286 | composite z-score [4]: 0.136 | composite z-score [5]: 0.499 | composite z-score [6]: -0.152 | composite z-score [7]: -0.0769 | composite z-score [8]: -0.29 | composite z-score [9]: 0.523 | composite z-score [10]: 0.182

COC(=O)[C@@]1(Cc2ccc(OC)cc2)[C@H]2c3cc(C(=O)N4CCCC4)n(Cc4ccc(O)c(OC)c4)c3C[C@H]2CN1C(=O)c1ccccc1
composite z-score [1]: 0.425 | z-score [2]: -1.78 | composite z-score [3]: -0.114 | composite z-score [4]: 2.7 | composite z-score [5]: 0.957 | composite z-score [6]: 0.755 | composite z-score [7]: 1.04 | composite z-score [8]: 2.35 | composite z-score [9]: 3.25 | composite z-score [10]: 1.25

CCOC(=O)C[C@H]1[C@H](OC(=O)c2ccc(C(=O)c3ccccc3)cc2)[C@@H](NC(=O)c2ccccc2)c2cc(OCCCO)ccc2N1C(=O)c1ccc2ccccc2n1
composite z-score [1]: 1.31 | z-score [2]: -1.16 | composite z-score [3]: 0.495 | composite z-score [4]: 1.61 | composite z-score [5]: 0.506 | composite z-score [6]: -0.0614 | composite z-score [7]: -0.138 | composite z-score [8]: -0.308 | composite z-score [9]: 0.239 | composite z-score [10]: 0.635

C=CCOC(=O)[C@@H]1[C@H]2C(=O)O[C@H](c3ccccc3)[C@H](c3ccccc3)N2[C@H](c2ccc(OCCOC(=O)[C@H]3C[C@H]4C(=O)N5CCC[C@H]5C(=O)N4[C@H]3c3ccc(O)cc3)cc2)[C@@]12C(=O)Nc1ccc(I)cc12
composite z-score [1]: 0.453 | z-score [2]: -1.5 | composite z-score [3]: 0.928 | composite z-score [4]: 1.02 | composite z-score [5]: -0.181 | composite z-score [6]: -0.203 | composite z-score [7]: 0.285 | composite z-score [8]: -0.326 | composite z-score [9]: 0.65 | composite z-score [10]: 1.61

CCCC[C@@H]1C[C@H]1[C@@H](NC(=O)c1cccs1)c1ccc(-c2ccccc2)cc1
composite z-score [1]: 0.495 | z-score [2]: -2.05 | composite z-score [3]: -0.0554 | composite z-score [4]: 0.362 | composite z-score [5]: 0.295 | composite z-score [6]: -0.0704 | composite z-score [7]: -0.138 | composite z-score [8]: 0.103 | composite z-score [9]: 0.254 | composite z-score [10]: -0.474

C[N+](C)(C)CCCCNC(=O)[C@@H]1C[C@@H]2C(=O)N[C@@H](Cc3ccccc3)C(=O)N2[C@@H]1c1cccc(OCCO)c1
composite z-score [1]: -1.03 | z-score [2]: -0.759 | composite z-score [3]: 0.633 | composite z-score [4]: -0.985 | composite z-score [5]: 0.18 | composite z-score [6]: -0.178 | composite z-score [7]: -0.0146 | composite z-score [8]: -0.12 | composite z-score [9]: 0.0849 | composite z-score [10]: -0.671

NCCCCCNC(=O)[C@@H]1C[C@@H]2C(=O)N[C@@H](Cc3ccccc3)C(=O)N2[C@@H]1c1ccc(O)cc1
composite z-score [1]: 1.37 | z-score [2]: -0.471 | composite z-score [3]: 0.406 | composite z-score [4]: 1.18 | composite z-score [5]: 1.16 | composite z-score [6]: -0.0425 | composite z-score [7]: -0.138 | composite z-score [8]: -0.144 | composite z-score [9]: 0.672 | composite z-score [10]: 0.924

CN1C(=O)C2C=CC(C(O)C3CC=CCC3)N(N(c3ccccc3)c3ccccc3)C2C1=O (stereo not given)
composite z-score [1]: -1.02 | z-score [2]: -0.155 | composite z-score [3]: 0.411 | composite z-score [4]: -0.549 | composite z-score [5]: -0.75 | composite z-score [6]: 0.027 | composite z-score [7]: -0.0322 | composite z-score [8]: -0.0446 | composite z-score [9]: 0.533 | composite z-score [10]: 0.141

CCCC=C(CCC)[C@@H](NC(=O)c1cccs1)c1ccc(C(F)(F)F)cc1
composite z-score [1]: 1.17 | z-score [2]: -0.668 | composite z-score [3]: 1.16 | composite z-score [4]: 1.48 | composite z-score [5]: 0.522 | composite z-score [6]: 0.0546 | composite z-score [7]: 0.336 | composite z-score [8]: 1.15 | composite z-score [9]: 1.27 | composite z-score [10]: 0.734

O=C1OCCC/C=C\[C@H]2OC34C=CCN(Cc5ccccc5)C(=O)[C@H]3N(CCCO)C(=O)[C@@H]4C12 (stereo not given in full)
composite z-score [1]: 0.0636 | z-score [2]: -0.779 | composite z-score [3]: -2.09 | composite z-score [4]: -0.537 | composite z-score [5]: 0.464 | composite z-score [6]: -0.178 | composite z-score [7]: -0.16 | composite z-score [8]: -0.244 | composite z-score [9]: 1.82 | composite z-score [10]: -0.972

CC1CC/C=C\[C@H]2OC34C=CCN(C(C)(C)C)C(=O)[C@H]3N(CCO)C(=O)[C@@H]4C2C(=O)O1 (stereo not given in full)
composite z-score [1]: -0.432 | z-score [2]: -0.106 | composite z-score [3]: -1.66 | composite z-score [4]: -1.34 | composite z-score [5]: -0.746 | composite z-score [6]: -0.224 | composite z-score [7]: -0.372 | composite z-score [8]: 0.489 | composite z-score [9]: -1.25 | composite z-score [10]: -0.153

COCCOC(=O)N1C(=O)[C@@]2(c3cc(C#CCC(C(=O)OC)C(=O)OC)ccc31)[C@H](C(=O)N1CCN(c3ncccn3)CC1)[C@H]1C(=O)O[C@H](c3ccccc3)[C@H](c3ccccc3)N1[C@@H]2c1ccccc1OCCO
composite z-score [1]: 1.38 | z-score [2]: -1.94 | composite z-score [3]: 1.16 | composite z-score [4]: 0.875 | composite z-score [5]: -0.487 | composite z-score [6]: -0.0403 | composite z-score [7]: -0.17 | composite z-score [8]: -0.141 | composite z-score [9]: 0.351 | composite z-score [10]: 1.29

COCCOC(=O)N1C(=O)[C@@]2(c3cc(C#CCC(C(=O)OC)C(=O)OC)ccc31)[C@H](c1ccccc1OCCO)N1[C@H](c3ccccc3)[C@H](c3ccccc3)OC(=O)[C@H]1[C@@H]2C(=O)N1CCN(c2ncccn2)CC1
composite z-score [1]: 1.37 | z-score [2]: -1.99 | composite z-score [3]: 0.755 | composite z-score [4]: 1.92 | composite z-score [5]: 1.18 | composite z-score [6]: 0.102 | composite z-score [7]: 0.166 | composite z-score [8]: 0.277 | composite z-score [9]: 2.01 | composite z-score [10]: 0.771

COCCOC(=O)N1C(=O)[C@@]2(c3cc(C#CCC(C(=O)OC)C(=O)OC)ccc31)[C@H](C(=O)Nc1nc3ccccc3s1)[C@H]1C(=O)O[C@H](c3ccccc3)[C@H](c3ccccc3)N1[C@@H]2c1ccccc1OCCO
composite z-score [1]: 0.142 | z-score [2]: -1.52 | composite z-score [3]: 0.6 | composite z-score [4]: 1.69 | composite z-score [5]: 0.72 | composite z-score [6]: -0.0445 | composite z-score [7]: 0.151 | composite z-score [8]: 0.106 | composite z-score [9]: 0.886 | composite z-score [10]: 2.2
